Experimental data from PubChem BioAssay AID2685 (National Center for Advancing Translational Sciences (NCATS), 2010).
About 2,100 (0.66%) of roughly 320,000 compounds were called active. Another 53% or so got no clear call; they are omitted. Calls follow the shape of the dose curve; as a rule, active = well fitted inhibition curve with a large enough effect in the signal ratio, with a control signal flat (not every such curve was filed as active); inconclusive = small, poorly fitted or top-dose-only effect, or effect the other way, or a change in a side signal; inactive = flat fitted curve, though single readings scatter; the % refers to the signal ratio. What follows is part of a selection rich in actives, with near analogues and random picks from the rest.

test: qHTS Assay for Lipid Storage Modulators in Drosophila S3 Cells; details: BODIPY lipid droplet fluorescence, 18-24 h, cells fed with added oleic acid; cell number change: measured here: cell count max response; series mostly up to 46.1 µM;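 as to cell number change: cells counted by Cell Tracker Red CMTPX staining in the red channel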; as to lipid storage change, negative = inhibition: % is scaled to controls: 0 for no effect and ±100 for the full control effect
In short: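 Drosophila S3 cells got compounds at several concentrations plus oleic acid (400 uM solution). Laser-scanning cytometry with 488 nm excitation read lipid droplets at 500-530 nm and cells at 575-640 nm. Percent activity was relative to 20 uM Triacsin C.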
Potency is read from the fitted curve at half-maximal effect.

| SMILES | Potency | cell number change [%] | lipid storage change, negative = inhibition |
| --- | --- | --- | --- |
| COc1ccc(OCC(=O)Nc2ccc(S(=O)(=O)N3CCN(C)CC3)cc2)cc1 | inactive | -8.24 |  |
| O=C(NC1CC2CCCC(C1)N2C(=O)Nc1ccccc1)c1ccncc1 (centres undefined) | inactive | 23.5 |  |
| O=C(NCC(=O)N(Cc1ccccc1)C(C(=O)NC1CCCC1)c1ccncc1)c1ccco1 (centres undefined) | inactive | -25 |  |
| COC(=O)C1CSc2[nH]c(=O)sc2C1c1ccc(OC)c(OC)c1 (centres undefined) | inactive | -7 |  |
| CC1CN(C(=O)CN2C(=O)c3ccccc3C2=O)CC(C)O1 (centres undefined) | 23.1 µM (active) | -24.9 |  |
| COc1ccc(N(C(=O)CNC(=O)c2cccs2)C(C(=O)NC2CCCC2)c2cccnc2)cc1 (centres undefined) | inactive | 3.7 |  |
| Cn1c(C(=O)NCc2ccccc2)cc2oc3ccccc3c21 | inactive | 12.4 |  |
| CN(C)c1cccc(C(=O)Nc2nc3ccccc3[nH]2)c1 | 14.6 µM (active) | -3.6 |  |
| CC(=O)Nc1c(O)nc(SCC(=O)N2CCCCC2)[nH]c1=O | inactive | -10.1 |  |
| O=C(CN1CCN(S(=O)(=O)c2ccc3ccccc3c2)CC1)Nc1ccc(N2CCOCC2)cc1 | inactive | -8.53 |  |
| Cc1cc(C(=O)NNC(=S)NCc2ccco2)nn1C | inactive |  |  |
| CC(=O)c1cccc(NC(=O)c2cccc(S(=O)(=O)N3CCOCC3)c2)c1 | inactive | 0.952 |  |
| C/C(=N\NC(=O)NC1CCCCC1)c1ccc(Cl)s1 | inactive | -11.8 |  |
| CCc1ccc(NC(=O)C2CCN(S(=O)(=O)c3c(C)noc3C)CC2)cc1 | inactive |  |  |
| C=CCn1c(-c2cccc(OC)c2OC)n[nH]c1=S |  | 6.07 | 16.6% [at 9.22 µM] (inactive) |
| O=C(CCCc1nc2ccccc2s1)N1CCN(c2ccccc2F)CC1 | inactive | 22.1 |  |
| Nc1ncc(-c2ccc([N+](=O)[O-])cc2)cn1 | inactive | 12.5 |  |
| Cc1cnc(C(=O)OCC(=O)c2ccc(F)c(F)c2)cn1 | inactive | 6.94 |  |
| CC(=O)c1cccc(NC(=O)N2CCCCCC2)c1 | inactive | -8.42 |  |
| Nc1ncc(Br)cc1S(=O)(=O)NC1CCCCC1 | inactive | 6.11 |  |
| O=c1oc(-c2ccccc2)nc2sc3c(c12)CCCC3 | inactive |  |  |
| COc1ccc(NC(=O)C2C3C=CC4(O3)C2C(=O)N(CCN2CCCCC2C)C4C(=O)NC2CCCC(C)C2C)cc1 (centres undefined) | inactive | -11.9 |  |

| SMILES | Potency | cell number change [%] | lipid storage change, negative = inhibition |
| --- | --- | --- | --- |
| O=C(N[C@@H](Cc1ccccc1)C(=O)OCc1ccccc1)c1nc[nH]c1C(=O)N[C@@H](Cc1ccccc1)C(=O)OCc1ccccc1 | 3.26 µM (active) |  |  |
| COc1ccc(NC(=O)CN(C)C(=O)CSCc2ccc(C)cc2)cc1 | 10.3 µM (active) | -11 |  |
| Cc1cccc(N2CCN(S(=O)(=O)c3ccc4c(c3)CCCN4C(=O)C3CCC3)CC2C)c1 (centres undefined) | inactive | -10.2 |  |
| CCOC(=O)c1cc(-c2ccc(OC)cc2)n(CCC(=O)NC2CCN(Cc3ccccc3)CC2)c1C | inactive | 11 |  |
| CCCNC(=O)Cn1cnc2sc(C(=O)N3CCN(CCC)CC3)c(C)c2c1=O | 32.6 µM (active) | -2.16 |  |
| COc1ccc(NC(C)=O)cc1S(=O)(=O)Nc1ccc(OCc2ccccc2)cc1 | inactive | -6.41 |  |
| CCCNC(=O)Cn1cnc2sc(C(=O)N3CCN(Cc4ccc5c(c4)OCO5)CC3)c(C)c2c1=O | inactive | 8.92 |  |
| CN(Cc1ccccc1)S(=O)(=O)c1cccs1 | inactive | 5.69 |  |
| CC(C)(C)NC(=O)Cn1ccc(=N)c2ccccc21 | inactive | -1.29 |  |
| CC(C)(C)c1ccc(Cn2nnc3c(=O)[nH]c(C4CCN(C(=O)c5ccco5)CC4)nc32)cc1 | 20.6 µM (active) | -8.06 |  |
| COc1ccc(C(=O)Nc2ccc(Cl)cc2C(=O)N2CCOCC2)cc1 | inactive | 17.2 |  |
| Cc1ccc(OCC(=O)NCCCNC(=O)c2ccncc2)cc1 | inactive | 0.901 |  |
| Cc1c(C(=O)NCC2COc3ccccc3O2)oc2ccc(S(=O)(=O)N3CC(C)CC(C)C3)cc12 (centres undefined) | inactive | 0.959 |  |
| CCOC(=O)C1CCCN(C(=O)c2ccc3nc(-c4cccc(OC)c4)oc3c2)C1 (centres undefined) | inactive | 6.9 |  |
| Cc1cc(C)n2nc(C(=O)Nc3cccc(S(=O)(=O)N(C)c4ccccc4)c3)nc2n1 | 11.6 µM (active) | -15.3 |  |
| Cc1ccc(C(=O)C2=C(O)C(=O)N(Cc3cccnc3)C2c2ccc(Cl)cc2)o1 (centres undefined) | inactive | 10.8 |  |
| O=C(O)C1CCCCC1C(=O)NCCCc1ccccc1 (centres undefined) | inactive | -1.96 |  |
| C/C(=C\C(=S)Nc1ccccc1)Nc1ccccc1 | inactive | -10.3 |  |
| COCCN(C(=O)c1ccccc1)c1nc(-c2ccc(OC)cc2)cs1 | inactive | -13.2 |  |
| O=C(COc1ccc(Br)cc1)NCCCn1ccnc1 | inactive | 9.25 |  |
| COc1ccc(C(=O)NC2CCCCCC2)cc1S(=O)(=O)Nc1ccc(Br)cc1 | inactive | -11.3 |  |
| O=C(CCC1CCCN(C(=O)c2ccc3c(c2)OCO3)C1)N1CCN(c2ccccn2)CC1 (centres undefined) | inactive | -1.56 |  |

| SMILES | Potency | cell number change [%] | lipid storage change, negative = inhibition |
| --- | --- | --- | --- |
| O=C(NC12CC3CC(CC(C3)C1)C2)c1cnccn1 | inactive | 3.24 |  |
| CCC(NS(=O)(=O)c1cccs1)c1ccc(C)cc1 (centres undefined) | 0.164 µM (active) | 13.3 |  |
| C[C@H](NC(=O)c1nc[nH]c1C(=O)NCc1ccccc1)C(=O)OC(C)(C)C | inactive | -10.1 |  |
| CCCCn1c(N)c(N(CC)C(=O)c2ccccc2F)c(=O)[nH]c1=O | 8.2 µM (active) | 6.41 |  |
| COc1ccc(CNC(=O)C2CCCN(S(=O)(=O)c3cnc[nH]3)C2)cc1 (centres undefined) | 8.2 µM (active) | -8.84 |  |
| CSC1=NCCN1S(=O)(=O)c1ccc2ccccc2c1 | inactive | 1.31 |  |
| Cc1ccc(S(=O)(=O)N2CCCCC2CCNC(=O)C(=O)NCc2ccccc2C)cc1 (centres undefined) | 9.2 µM (active) |  |  |
| Cc1[nH]c2ccccc2c1/C=N/NC(=O)c1cc(C(C)C)[nH]n1 | inactive | 17.7 |  |
| CCOC(=O)COc1ccccc1C1Nc2ccccc2C(=O)N1c1cccc(Cl)c1 (centres undefined) | inactive | 2.87 |  |
| O=C(Sc1cccc2cccnc12)c1ccccc1Br | 7.31 µM (active) | 4.44 |  |
| CC1(C)COCN1C(=O)c1ccc(C#N)cc1 | inactive | 5.63 |  |
| O=C(NC1CCCCC1)C1Cc2ccccc2CN1S(=O)(=O)c1ccc(F)cc1 (centres undefined) | inactive | -3.73 |  |
| COCCNCc1ccccc1 | 18.4 µM (active) | -17.8 |  |
| Cc1ccc(-c2cc(C(=O)NC3CCCC3)no2)cc1 | inactive | -1.32 |  |
| CN(Cc1c(C(=O)N/N=C/c2c(F)cccc2Cl)nnn1-c1nonc1N)c1ccccc1 | inactive | 8.36 |  |
| CC(OC(=O)c1nc(Cl)ccc1Cl)C(=O)Nc1ccccc1F (centres undefined) | inactive | -13.3 |  |
| COc1cc(C(=O)Nc2cc(-c3cn4cccnc4n3)ccc2C)cc(OC)c1OC | inactive | -3.97 |  |
| O=C1N(CC(=O)N2CCc3ccccc32)CCN1Cc1ccc(Cl)cc1 | inactive |  |  |
| COc1ccc(NC(=O)CSc2nc3ccccc3nc2N2CCCCC2)cc1 | inactive | -10.4 |  |
| CCOC(=O)c1ccc(N(CC(=O)NC2CCCCC2)C(=O)CNC(=O)c2ccco2)cc1 | inactive | 11.2 |  |
| O=[N+]([O-])c1ccccc1N/N=C/c1ccccc1 | inactive | -10.2 |  |
